FH mod = Identification of activators of human fumarate hydratase by quantitative high-throughput screening | Fumarate hydratase, mitochondrial (Homo sapiens), P07954 | FH coupled MDH/diaphorase resazurin fluorescence, 15 min | Potency, µM (highest dose often 79.9 µM), for inactives: at the top dose activity change, negative = inhibition, most hits filed as inhibitors | 54,000 tested, 0.22% active | AID 1347055, 2019; also: potency is read from the fitted curve at half-maximal effect; % is scaled to controls: 0 for no effect and ±100 for the full control effect; the screen sought activators but most active calls are inhibition curves; nearly all actives have a fitted effect of over 45% in size
GALC G270D act = galactocerebrosidase G270D activity enhancement, cell-based; P54803; 145M-Twi-hGALC-G270D cells (Twitcher mouse brain line with human GALC G270D), HMU-beta-Gal fluorescence, 48 h; Potency, µM (doses to about 57.5 µM), actives largely listed as activators; 45,000 tested, 0.1% active; AID 1159614; also: potency is read from the fitted curve at half-maximal effect; 0% is about no effect; nearly all actives have a fitted effect of over 65% in size
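Fluorescence readout: HMU-β-gal cleavage by mutant GALC (0.1 mM final, citrate/phosphate pH 5.2 with 1 mg/mL taurocholate), stopped with carbonate/bicarbonate plus Triton X-100. Cells: murine Twitcher 145M-Twi expressing human G270D GALC; qHTS for activators.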
GALK inhibitor = GALK (human) enzyme inhibition; P51570; recombinant GALK, Kinase-Glo ATP luminescence, 1 h; Potency, µM (titrated, usually from 57.5 µM), for inactives: at the top dose activity, negative = inhibition, most hits filed as inhibitors; 44,000 tested, under 10 active; AID 1347072;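 also: plate controls were full GALK reaction for no effect and reaction lacking GALK for full effect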
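Luminescent ATP-depletion readout (Kinase-Glo Plus) after 1 h room-temperature incubation of human GALK (5 nM) with galactose 100 µM and ATP 35 µM, pH 8.0 HEPES/Mg2+ buffer; compounds tested in qHTS format.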
PTAP-TSG101 blk = TSG101-PTAP interaction inhibition, HIV-1 budding; Potency, µM (highest dose often 115 µM), hits mostly inhibitors; Fluorescence polarization, FITC-PTAP peptide/Tsg101, 20 min; Q99816; 44,000 tested, under 10 active; also: potency is read from the fitted curve at half-maximal effect; 0% is about no effect
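Steps: Tsg101 binding domain (10 uM final) in HEPES pH 7.5/NaCl/Tween 20/EDTA/TCEP; add compound; add FITC-PTAP peptide (50 nM final); incubate 20 min r.t.; read polarization.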
DRV1 agonist = agonists of human resolvin D1 receptor DRV1 (GPR32); AID 1346428; activation, % at 76.9 µM; CHO-K1 GPR32 beta-arrestin PathHunter luminescence, 90 min; zero percent set by DMSO-only wells; 48,000 tested, 2.5% active;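 active = activation of at least 60% and not above a set upper limit, about 1 call in 100 departs from these limits; inconclusive = activation of 40% to 60%, or above that upper limit; inactive = activation under 40%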; also: 0% is about no effect
Target sequence (O75388 whole entry, looked up): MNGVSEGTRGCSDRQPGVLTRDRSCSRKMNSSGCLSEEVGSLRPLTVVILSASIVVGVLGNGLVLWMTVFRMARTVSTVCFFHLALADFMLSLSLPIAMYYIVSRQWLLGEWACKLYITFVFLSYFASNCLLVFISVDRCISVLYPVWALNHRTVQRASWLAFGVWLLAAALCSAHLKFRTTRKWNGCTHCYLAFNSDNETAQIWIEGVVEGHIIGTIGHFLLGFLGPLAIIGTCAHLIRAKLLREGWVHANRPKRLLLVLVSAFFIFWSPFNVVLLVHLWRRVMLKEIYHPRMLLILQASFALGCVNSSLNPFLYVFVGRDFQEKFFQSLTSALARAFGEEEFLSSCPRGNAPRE
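GPR32 activation in stably transfected CHO-K1 cells, detected as beta-arrestin recruitment by enzyme-fragment complementation. Compound exposure: 90 min, 37 °C.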
B2AR arrestin ag = agonists recruiting beta-arrestin to human beta2-adrenergic receptor | HTLA Tango cells, beta-arrestin recruitment, luciferase luminescence, 18 h | 44,000 tested, under 10 active | Potency, µM (titrated, usually from 46.1 µM), most hits filed as activators | P07550;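 also: potency is read from the fitted curve at half-maximal effect; 0% = DMSO and full agonism = EC100 isoproterenol or metaproterenol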
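Tango cell line, 1% FBS DMEM; cpd titration up to 46 microM; 18 hr, 37 degrees C, 5% CO2. Luciferin/ATP substrate mix added, 15 min RT, luminescence. %Activity, CRC fitting, curve-class categorization.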
* marks the source's active call; other numbers are inactive results; i = inactive; ? = inconclusive; nt = no result shown; ! = repeats disagree; [ ] = another dose, or the depositor's remark. In the library only some 2.6% were active in any assay of this set; here they are far more common. Unless noted, calls follow the shape of the dose curve; as a rule, active = well fitted curve in the direction sought with a large enough effect; inconclusive = small, poorly fitted or top-dose-only effect, or another doubt; inactive = no such curve, though single readings can be large; an effect the other way counts as inactive or inconclusive.

SMILES	FH mod	GALC G270D act	GALK inhibitor	PTAP-TSG101 blk	DRV1 agonist	B2AR arrestin ag
Cc1cccc(N2CCN(C(=O)c3c(C)oc4ncnc(N5CCOCC5)c34)CC2)c1C	-2%	i	0%	i	-11	i
COc1ccccc1N1CCN(CC(O)COc2cccc3ccccc23)CC1 (centres undefined)	4%[53.3 µM]	i	nt	nt	97*!	nt
CC(C)C(C(=O)N(C)C(C)C(N)=O)N(C)C(=O)C1CCCN1C(=O)/C=C/C=C/C(O)C(C)O (centres undefined)	-2%[53.3 µM]	nt	nt	nt	nt	nt
Cc1nc(Nc2cnn(C3CCNCC3)c2)nc2c1N(C)C(=O)c1cc3ccccc3cc1N2C	-1%	nt	nt	nt	nt	nt
CC1CCN(c2oc(/C=C/c3ccc(F)cc3)nc2C#N)CC1	-12%	25µM*	1%	i	-15	i
COc1ccc(N2CCN(C(=O)c3cn(CC(C)C)c(=O)c4c3c3ccccc3n4C)CC2)cc1	32µM*	i	-1%	i	-28	i
Cc1nc(-c2ccc(S(=O)(=O)Nc3ccc(OC(F)(F)F)cc3)cc2)co1	1%	i	-11%	i	114*	i
CC(=O)N1c2ccc(S(=O)(=O)NCC3CCC(C(=O)Nc4cccc(F)c4)CC3)cc2CC1C (centres undefined)	-23%	i	?	i	64*	i
c1ccc2c(c1)ncc1nncn12	-2%	i	0%	i	0	i
N#Cc1nc(/C=C/c2ccc(F)cc2)oc1N1CCCCCC1	-16%	i	-12%	i	8	i
COc1cc(OC)c(NC(=O)CC(C)S(=O)(=O)c2ccc3c(c2)NC(=O)CO3)cc1Cl (centres undefined)	-5%	i	3%	i	73*	i
COc1ccccc1NC(=O)c1sc2nc3c(cc2c1N)CCCCCC3	-1%	11µM*	-3%	i	31	i
CCOC(=O)c1c(S(=O)(=O)N2CCN(c3cccc(C(F)(F)F)c3)CC2)c(C)n(C)c1C	-7%	i	0%	i	12	i
COc1cc(/C=C/C(=O)OC2[C@H](O)CC(O)(C(=O)O)C[C@H]2O)ccc1O (some centres undefined)	5%[53.3 µM]	nt	nt	nt	nt	nt
Cc1ccc(NC(CNS(=O)(=O)c2ccc(Cl)cc2)c2ccccc2)cc1 (centres undefined)	?	i	-5%	i	45	i
CCN1CCc2c(sc(NC(=O)CSc3ccccc3)c2-c2nc3ccccc3s2)C1	10%	i	-7%	40µM*	-30	i
Cc1nn(-c2ccc(F)cc2)c(-n2cccc2)c1C(=O)NCCCN1CCN(c2ccccc2F)CC1	-9%	i	2%	i	110*	i
Cc1cc(C)cc(NC(=O)Nc2ccc3nc(N4CCN(C)CC4)cc(C)c3c2)c1	-6%	18µM*	0%	i	14	i
O=C(Nc1ccc2nc(SCCOc3ccccc3Cl)sc2c1)c1ccc2c(c1)OCO2	-4%	i	-5%	i	-1	i
COc1ccc(NCc2cccn2-c2nnc(N3CCCCC3)s2)cc1OC	?	i	4%	i	84*	i
Cc1cc(O)c(-c2ccnc3cc(-c4ccccc4)nn23)cc1Cl	6%	i	-2%	i	90*	i
CN(CC=CC#CC(C)(C)C)Cc1cccc2ccccc12	8%[53.3 µM]	nt	nt	nt	nt	nt
COc1cc(C)c(C(=O)OC2C(C)OC(OC3CCC(C)C4C3C=C(C)C3/C(C)=C\CC/C(C)=C/C5(C)C=C(C(=O)O)C(C)CC56OC(=O)/C(=C(\O)C34C)C6=O)C(O)C2O)c(OC)c1 (centres undefined)	0%[20.6 µM]	nt	nt	nt	nt	nt
CC(=O)Nc1ccc2nc(SCCOc3ccccc3Cl)sc2c1	?	i	1%	i	69*	i
CC(C)=CCC[C@](C)(O[C@@H]1O[C@H](CO[C@@H]2OC[C@@H](O)[C@H](O)[C@H]2O)[C@@H](O)[C@H](O)[C@H]1O)[C@H]1CC[C@]2(C)[C@@H]1[C@H](O)C[C@@H]1[C@@]3(C)CC[C@H](O[C@@H]4O[C@H](CO)[C@@H](O)[C@H](O)[C@H]4O)C(C)(C)[C@@H]3CC[C@]12C	-4%[53.3 µM]	nt	nt	nt	nt	nt
SMILES	FH mod	GALC G270D act	GALK inhibitor	PTAP-TSG101 blk	DRV1 agonist	B2AR arrestin ag
O=C(NCCc1ccc(Cl)cc1)c1ccc(CS(=O)(=O)Cc2ccccc2F)o1	-17%	i	1%	i	111*	i
Cc1ccc2nc(SCc3nc(-c4ccc(Cl)cc4)no3)[nH]c2c1	?	i	8%	i	18	i
COc1ccc(NC(=O)c2nnn(CC(=O)Nc3ccc(C)c(C)c3)c2N)cc1OC	-18%	i	3%	i	91*	i
COc1ccc(Cn2c(CO)cnc2SCc2ccc(F)cc2)cc1	3%	i	-1%	i	?	i
Oc1c(C(c2ccccc2Cl)N2CCN(Cc3ccccc3)CC2)sc2nc(-c3ccco3)nn12 (centres undefined)	-23%	i	-4%	i	94*	i
Cc1cncc2cccc(S(=O)(=O)N3CCCNC[C@@H]3C)c12	0%	nt	nt	nt	nt	nt
C#CC(C)(CC)NC(=O)Cn1nnc(-c2ccc(OCc3ccccc3C)cc2)n1 (centres undefined)	-8%	i	9%	i	62*	i
CC(C)(Sc1ccc(CCN(CCCCC2CCCCC2)C(=O)NC2CCCCC2)cc1)C(=O)O	25µM*!	nt	nt	nt	-6	nt
CC(CCO)Nc1nc2c(c(=O)n(C)c(=O)n2C)n1Cc1ccc(Br)cc1 (centres undefined)	-17%	22µM*	2%	i	-10	i
CCCC(CCC)C(=O)NCc1ccc2c(cnn2-c2ccccc2OC)c1	0%	nt	nt	nt	nt	nt
O=C(Cc1ccc(F)cc1)NCCc1csc(-c2cccc(F)c2)n1	-1%	i	2%	i	103*	i
COc1cccc(-c2nnc(SCC(=O)N(C)C3CCCCC3)o2)c1	-3%	i	6%	i	72*	i
